Hits are enriched below; roughly 2.1% of the tested compounds scored in any of these assays.
mut p53 react: restores mutant p53 pathway signaling in SW480 cells; SW480 PUMA-promoter luciferase, p53 mutant reactivation; activation, % at 9.98 µM; 28,000 compounds, 1.5% hits; in the data active = activation above about 52%; inconclusive = no clear call, values can overlap the other calls
ID4 SMM: binders of human ID4 protein. small molecule microarray, Flag-ID4 binding, fluorescence F/B. AID 624137. P47928. calls only. 31,000 compounds, 1.2% hits; call rule not given here;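 also: a binder raises fluorescence above local background on the spot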
Target sequence (P47928 whole entry, looked up): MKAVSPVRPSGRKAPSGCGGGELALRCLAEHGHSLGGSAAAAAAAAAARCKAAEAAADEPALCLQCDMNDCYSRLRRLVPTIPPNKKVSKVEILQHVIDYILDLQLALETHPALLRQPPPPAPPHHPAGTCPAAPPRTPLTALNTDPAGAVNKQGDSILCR
STK33 inh: blocks human STK33 kinase activity; Q9BYT3; ADP-Glo luminescence, MBP substrate; inhibition, % at 12.5 µM; 27,000 compounds, 0.44% hits; AID 2322; in the data active = inhibition above about 20%; inconclusive = no clear call, values can overlap the other calls
An asterisk follows results filed as active; i = inactive; ? = inconclusive; · = no result shown; + = active, no number.

SMILES	mut p53 react	ID4 SMM	STK33 inh
Cc1nc(CSc2nc3sc(C)c(C)c3c(=O)n2-c2ccccc2)cs1	-2	i	-3
O=C1O[C@@H](c2ccccc2)[C@@H](c2ccccc2)N2[C@@H](c3ccccc3OCCO)[C@]3(C(=O)Nc4ccc(C#CCCO)cc43)[C@@H](C(=O)N3CCCCCCC3)[C@H]12	·	·	22*
COC(=O)c1ccc(NC(=O)C2CCCCC2C(=O)O)cc1 (stereo not given)	-3	i	-1
Cn1c(SCC(=O)Nc2cccc(F)c2)nnc1-c1cc2ccccc2o1	-10	i	2
C[C@@H]1CN([C@@H](C)CO)C(=O)c2cc(NS(C)(=O)=O)ccc2O[C@@H](C)CCCCO[C@@H]1CN(C)C(=O)Nc1ccccc1	7	+	·
O=C(Nc1ccccc1C(=O)O)c1ccc(Br)c(S(=O)(=O)N2CCOCC2)c1	13	+	0
NC(=O)c1c(NC(=O)C(Cc2ccccc2)N2C(=O)c3ccccc3C2=O)sc2c1CCCC2 (stereo not given)	-8	+	0
Cc1c(CO)c2ccccc2n1Cc1ccccc1C#N	-54	i	4
Cc1ccc(C(=O)CSc2nc(C)nc3sc4c(c23)CCCC4)cc1	-4	i	0
COCCOC(=O)N1C(=O)[C@@]2(c3cc(C#Cc4ccc(OC)cc4)ccc31)[C@H](c1ccccc1OCCO)N1[C@H](c3ccccc3)[C@H](c3ccccc3)OC(=O)[C@H]1[C@@H]2C(=O)N1CCc2cc(OC)c(OC)cc2C1	·	·	10
COc1ccc(-c2ccc(CCC(=O)O)n2-c2ccc(Br)cc2)cc1	8	i	1
CCCCC/C=C\C/C=C\CCCCCCCC(=O)OC(CO)COP(=O)(O)OCC[N+](C)(C)C (stereo not given)	·	·	-8
COC(=O)COc1cccc(NC(=O)c2ccccc2Cl)c1	-1	i	-1
CC(C)(C)OC(=O)N[C@@H](Cc1ccccc1)c1n[nH]c(=S)o1	·	·	0
Cc1cccc(OCC(=O)Nc2cccc(-c3nc4ccccc4s3)c2)c1	59*	i	1
CCOc1ccc(NC(=O)C(C)Sc2ccccn2)cc1 (stereo not given)	30	i	-4
CC(=O)c1ccc(NC(=O)CSc2nc3cc(C)c(C)cc3[nH]2)cc1	5	i	-2
O=C(O)COc1ccc(NC(=O)c2ccccc2-c2ccccc2C(=O)O)cc1	1	i	-2
COC(=O)c1cc(OC)c(OC)cc1NC(=O)C(C)Oc1ccccc1C (stereo not given)	-1	i	-4
Cc1c(NC(=S)NCc2ccccn2)c(=O)n(-c2ccccc2)n1C	0	i	1
O=C(O)C(O)Cc1c[nH]c2ccccc12 (stereo not given)	1	i	·
COc1ccc(-c2nc3ccccc3s2)cc1NC(=O)COc1ccc(Cl)cc1Cl	74*	i	-2
O=C(CCSc1nc(-c2ccccc2)cs1)Nc1ccccc1	2	i	0
NC(=O)c1ccccc1NC(=O)COc1cc(Cl)c(Cl)cc1Cl	2	i	6
C[C@@H]1CN([C@@H](C)CO)C(=O)c2cccc(NC(=O)Nc3ccc4c(c3)OCO4)c2O[C@H]1CN(C)C	74*	i	·
SMILES	mut p53 react	ID4 SMM	STK33 inh
Cc1ccc2oc(-c3cccc(NC(=O)COc4ccc(Cl)cc4)c3C)nc2c1	66*	i	3
COc1ccc([Si](C)(C)[C@H]2[C@H](CCO)O[C@@]3(C(=O)N(Cc4cccc(NC(C)=O)c4)c4ccccc43)[C@@H]2C)cc1	·	i	38*
O=C(c1ccccc1Cl)n1nc(-c2ccccc2)nc1NCc1ccco1	26	i	5
O=c1c2ccccc2oc2ccc(O)cc12	·	i	17
Cc1cc(C)c(NC(=O)CSc2nc3ccc(NC(=O)c4ccccc4C)cc3s2)c(C)c1	-6	i	0
Cc1sc(NC(=O)c2ccco2)c(C(=O)NCc2cccnc2)c1C	2	i	3
CNC(=O)c1cc2c(cn1)[nH]c1ccccc12	·	i	2
C[C@@H]1CN([C@@H](C)CO)C(=O)c2cc(C#Cc3cccnc3)cnc2O[C@@H]1CN(C)Cc1ccncc1	10	+	·
CCOc1ccccc1C(=O)Nc1ccc(S(=O)(=O)Nc2ccccn2)cc1	39	i	24*
COc1ccc(C(=O)Nc2ccc(C(=O)OCc3cccc([N+](=O)[O-])c3)cc2)cc1	6	i	6
Cc1[nH]c2ccccc2c1C(=O)CSc1nnc(N)s1	1	i	-4
OCCCNc1ncnc2oc(-c3ccccc3)c(-c3ccccc3)c12	-39	i	32*
COc1ccc(S(=O)(=O)N(C)CC(=O)Nc2cc(C)ccc2C)cc1C	-4	i	-5
Cc1cccc(C)c1OCC(=O)Nc1ccccc1C#N	9	i	1
N#CC(C#N)=C(N)Nc1ccccc1	·	·	-2
O=C(O)COc1ccc(OCCNC[C@@H](O)COc2ccccc2)cc1	6	+	·
O=C(CCN1C(=O)c2ccccc2C1=O)Nc1cccc(O)c1	19	i	1
O=S(=O)(N[C@@H]1CCCN(Cc2ccc(OCCO)cc2)C1)c1ccccc1	·	i	-1
COc1ccc(C(=O)Nc2sc3c(c2C(N)=O)CCCC3)cc1OC	76*	i	·
O=C(O)CCCc1c[nH]c2ccccc12	-10	+	-1
Cc1csc2c(SCC(O)C(F)(F)F)ncnc12 (stereo not given)	56*	i	·
Clc1ccc(-c2nnc(SCC3CC3)o2)cc1	·	·	1
CCC(=O)N(C)C[C@H]1Oc2ncc(C#Cc3ccncc3)cc2C(=O)N([C@H](C)CO)C[C@H]1C	4	i	·
COc1ccc(C(=O)Nc2sc3c(c2C(=O)NC2CCS(=O)(=O)C2)CCCC3)cc1OC (stereo not given)	-5	i	3
COc1ccc([Si](C)(C)[C@@H]2[C@@H](CCn3cc(CCO)nn3)O[C@]3(C(=O)N(Cc4cccc(N5CCOC5=O)c4)c4ccccc43)[C@H]2C)cc1	·	i	?
SMILES	mut p53 react	ID4 SMM	STK33 inh
CNC[C@H]1Oc2ccc(NC(=O)Nc3ccc4c(c3)OCO4)cc2C(=O)N([C@@H](C)CO)C[C@H]1C	-3	+	·
C[C@H]1CCCCO[C@H](CN(C)C(=O)Nc2ccccc2)[C@@H](C)CN([C@@H](C)CO)C(=O)c2cc(NS(C)(=O)=O)ccc2O1	18	i	·
CN(C)C(=O)[C@]1(CCS(=O)(=O)c2ccccc2)N=C(c2ccc(OCCCO)cc2)O[C@@H]1c1ccccc1	·	+	-3
Cc1ccc(OCC(=O)Nc2cccc(C(=O)O)c2C)cc1	66*	i	-9
Cc1ccc(NC(=O)CSc2nnc(-c3ccncc3)n2C)c(Br)c1	1	i	-5
COc1cc(C)c2c(=O)cc(-c3ccccc3)oc2c1	85*	i	1
CNC[C@@H]1Oc2ncc(-c3ccc(C#N)cc3)cc2C(=O)N([C@H](C)CO)C[C@@H]1C	3	+	·
Cn1c(SCC(=O)Nc2ccccc2C(F)(F)F)nnc1-c1ccc(F)cc1	9	i	-10
COc1ccc(Oc2c(C(F)(F)F)oc3cc(OCC(=O)Nc4ccccc4F)ccc3c2=O)cc1	-39	i	6
COc1ccc(NC(=O)CN2CCN(S(=O)(=O)c3ccc(C)cc3C)CC2)cc1	2	i	0
COc1ccccc1OCC(=O)Nc1cc(Cl)ccc1O	7	i	2
CNC[C@@H]1OCCCC[C@H](C)Oc2ccc(NC(=O)Nc3ccc4c(c3)OCO4)cc2C(=O)N([C@H](C)CO)C[C@@H]1C	5	i	·
CCN1CSC(=S)N(CC)C1	-13	i	·
O=C(Oc1c(CN2CCOCC2)cc(Cl)c2cccnc12)c1ccc([N+](=O)[O-])cc1	-40	i	3
COc1ccccc1CN1C(=O)c2ccccc2[C@@]2(Cc3ccccc3N(C(C)C)C2=O)[C@@H]1c1ccc(CO)cc1	·	i	-1
COc1ccc(NC(=O)CSc2nc3c(c(-c4cccs4)c2C#N)CCCC3)cc1	29	i	3
CCc1ccccc1OCC(=O)Nc1sc2c(c1C(N)=O)CCCC2	15	i	-5
